Laboratory results reported in PubChem BioAssay (NCI).
About 79,000 compounds went through this panel and 15% of them were active in at least one assay; those are over-represented in the sample as a whole. Calls of active or inactive are those of the source. Cut-off read from the data, not from the text of the source: active = growth inhibition above about 70%; inactive = the rest.

Experiments:
[1] = NCI Yeast Anticancer Drug Screen. Data for the wt2 strain (AID 169);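 note: 0% = growth of vehicle-treated yeast cultures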; conditions: S. cerevisiae wt2 strain growth inhibition, stronger effect = higher value
Method in brief: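 Growth of compound-treated yeast is measured and expressed as inhibition relative to vehicle-only controls.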

[2] = NCI Yeast Anticancer Drug Screen. Data for the mlh1 strain (AID 171);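 note: 0% = growth of vehicle-treated control cultures of the same strain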; conditions: S. cerevisiae mlh1 strain growth inhibition, stronger effect = higher value
Method in brief: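 Test agents were incubated with yeast bearing a defined DNA damage repair or cell cycle control alteration; values are growth inhibition normalised to vehicle-treated cultures.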

[3] = NCI Yeast Anticancer Drug Screen. Data for the sgs1 strain (AID 173);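 note: 0% = growth of vehicle-only control cultures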; conditions: S. cerevisiae sgs1 mutant, stronger effect = higher value
Method in brief: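 Strain with an altered DNA repair or cell cycle pathway exposed to compound. Growth then measured. Value = inhibition versus vehicle control.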

[4] = NCI Yeast Anticancer Drug Screen. Data for the mlh1 rad18 strain (AID 175); conditions: S. cerevisiae mlh1 rad18 strain growth inhibition, stronger effect = higher value
Method in brief: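 A repair-deficient yeast strain is exposed to test compound, and growth is scored relative to vehicle-treated controls.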

[5] = NCI Yeast Anticancer Drug Screen. Data for the rad18 strain (AID 177); conditions: S. cerevisiae rad18 mutant growth inhibition, stronger effect = higher value
Method in brief: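 DNA-repair-defective yeast; compound treatment; growth inhibition scored against vehicle.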

[6] = NCI Yeast Anticancer Drug Screen. Data for the rad52 strain (AID 147);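 note: 0% = growth of vehicle-treated control cultures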; conditions: S. cerevisiae rad52 mutant growth inhibition, stronger effect = higher value
Method in brief: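 Growth of repair-deficient yeast cells was compared between compound-treated and vehicle-treated cultures to give percent inhibition.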

[7] = NCI Yeast Anticancer Drug Screen. Data for the wt1 strain (AID 149);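 note: 0% = growth of vehicle-treated wt1 cultures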; conditions: S. cerevisiae wt1 strain (SPY 50644) growth inhibition, stronger effect = higher value
Method in brief: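 Measured: growth of wt1 yeast under compound versus vehicle treatment, reported as inhibition.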

[8] = NCI Yeast Anticancer Drug Screen. Data for the rad50EPP+ strain (AID 151);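 note: 0% = growth of vehicle-treated control cultures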; conditions: S. cerevisiae rad50 mutant strain, stronger effect = higher value
Method in brief: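 Measured: growth inhibition of rad50EPP+ yeast. Reference: vehicle-treated controls. Screen uses strains with defined genetic alterations in DNA damage repair or cell cycle control.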

[9] = NCI Yeast Anticancer Drug Screen. Data for the mgt1 strain (AID 153); conditions: S. cerevisiae mgt1 mutant growth inhibition, stronger effect = higher value
Method in brief: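 Compounds were applied to mgt1 mutant yeast, and growth was then compared against vehicle-treated control cultures to give percent inhibition.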

[10] = NCI Yeast Anticancer Drug Screen. Data for the rad50 strain (AID 155);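 note: 0% = growth of vehicle-only cultures of the same strain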; conditions: S. cerevisiae rad50 strain growth inhibition, stronger effect = higher value
Method in brief: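 Growth of the mutant yeast was measured after compound exposure and referenced to vehicle-treated cultures.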

[11] = NCI Yeast Anticancer Drug Screen. Data for the mec2-1 strain (AID 157); conditions: S. cerevisiae mec2-1 strain, stronger effect = higher value
Method in brief: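 Compounds were applied to mec2-1 yeast cells. Their growth was then compared with that of vehicle-treated cultures to give growth inhibition.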

[12] = NCI Yeast Anticancer Drug Screen. Data for the rad14 strain (AID 159);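 note: 0% = growth of vehicle-treated control cultures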; conditions: S. cerevisiae rad14 strain growth inhibition, stronger effect = higher value
Method in brief: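 Here, inhibition of yeast growth was measured after compound exposure, using a strain with a genetic defect in DNA damage repair and vehicle-treated cultures as the reference.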

[13] = NCI Yeast Anticancer Drug Screen. Data for the sgs1 mgt1 strain (AID 161);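 note: 0% = growth of cultures given vehicle only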; conditions: S. cerevisiae sgs1 mgt1 strain, stronger effect = higher value
Method in brief: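 Growth of a repair-deficient yeast mutant was monitored after compound treatment and expressed as inhibition relative to vehicle-treated cultures.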

[14] = NCI Yeast Anticancer Drug Screen. Data for the CLN2oe strain (AID 163);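 note: 0% = growth of vehicle-only control cultures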; conditions: S. cerevisiae CLN2oe strain, stronger effect = higher value
Method in brief: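 Cells of an engineered yeast line with disturbed cell-cycle regulation are treated with compound. Inhibition of growth is then calculated relative to the vehicle-treated reference.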

[15] = NCI Yeast Anticancer Drug Screen. Data for the cln2 rad14 strain (AID 165);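 note: 0% = growth equal to vehicle treated cultures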; conditions: S. cerevisiae cln2 rad14 strain, stronger effect = higher value
Method in brief: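 Strain: cln2 rad14 yeast, altered in cell cycle control and DNA damage repair. Read-out: growth inhibition vs vehicle.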

[16] = NCI Yeast Anticancer Drug Screen. Data for the bub3 strain (AID 167); conditions: S. cerevisiae bub3 mutant strain, stronger effect = higher value
Method in brief: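 Whole-cell yeast assay. The mutant strain was incubated with compounds, and growth inhibition was determined by comparison with vehicle-treated cells.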

[17] = at 5.0 µM (retest, dose inferred, filed as 0.5)
[18] = at 50.0 µM (retest, dose inferred, filed as 5.0)

Measured: growth inhibition

COC(=O)CC1(O)C(/C=C/c2ccccc2)C(C(=O)OC)C(=O)C(C(=O)OC)C1C(=O)OC (centres undefined)
active: [4]; at 50.0 µM 85.3%
inactive: [1]; at 1.2 µM -2% | [1]; at 3.7 µM -2% | [1]; at 11.0 µM 0% | [1]; at 33.0 µM -1% | [1]; at 100.0 µM 7% | [2]; at 1.2 µM 1% | [2]; at 3.7 µM -1% | [2]; at 11.0 µM 0% | [2]; at 33.0 µM 1% | [2]; at 100.0 µM 5% | [3]; at 1.2 µM -1% | [3]; at 3.7 µM 1% | [3]; at 11.0 µM 1% | [3]; at 33.0 µM 4% | [3]; at 100.0 µM 43% | [4]; [17] 6% | [4]; [18] 30% | [5]; at 1.2 µM 0% | [5]; at 3.7 µM -2% | [5]; at 11.0 µM -4% | [5]; at 33.0 µM 3% | [5]; at 100.0 µM 4%

Cc1ccccc1N=C(NO)c1ccccc1
inactive: [6]; at 1.2 µM 10% | [6]; at 3.7 µM 9% | [6]; at 11.0 µM 22% | [6]; at 33.0 µM 60% | [7]; at 1.2 µM 0% | [7]; at 3.7 µM -4% | [7]; at 11.0 µM -6% | [7]; at 33.0 µM 9% | [8]; at 1.2 µM 1% | [8]; at 3.7 µM 6% | [8]; at 11.0 µM 15% | [8]; at 33.0 µM 42% | [8]; at 100.0 µM 67% | [9]; at 1.2 µM 0% | [9]; at 3.7 µM -4% | [9]; at 11.0 µM -4% | [9]; at 33.0 µM 30% | [10]; at 1.2 µM 8% | [10]; at 3.7 µM 15% | [10]; [17] -141% | [10]; at 11.0 µM 31% | [10]; at 33.0 µM 59% | [10]; [18] 33% | [11]; at 1.2 µM 1% | [11]; at 3.7 µM 0% | [11]; [17] -44% | [11]; at 11.0 µM -5% | [11]; at 33.0 µM 49% | [11]; [18] 14% | [12]; at 1.2 µM 0% | [12]; at 3.7 µM -4% | [12]; at 11.0 µM 6% | [12]; at 33.0 µM 29% | [13]; [17] -61% | [13]; [18] 49% | [14]; at 1.2 µM -3% | [14]; at 3.7 µM -5% | [14]; at 11.0 µM -2% | [14]; at 33.0 µM 20% | [15]; [17] -56% | [15]; [18] 20% | [16]; at 1.2 µM 3% | [16]; at 3.7 µM -1% | [16]; [17] -67% | [16]; at 11.0 µM -5% | [16]; at 33.0 µM 5% | [16]; [18] 37% | [1]; at 1.2 µM -3% | [1]; at 3.7 µM -3% | [1]; at 11.0 µM -4% | [1]; at 33.0 µM 20% | [2]; at 1.2 µM 1% | [2]; at 3.7 µM 2% | [2]; at 11.0 µM 2% | [2]; at 33.0 µM 31% | [3]; at 1.2 µM 1% | [3]; at 3.7 µM 6% | [3]; at 11.0 µM 15% | [3]; at 33.0 µM 62% | [4]; [17] -122% | [4]; [18] 29% | [5]; at 1.2 µM 1% | [5]; at 3.7 µM 2% | [5]; at 11.0 µM 11% | [5]; at 33.0 µM 35%
active: [6]; at 100.0 µM 97% | [7]; at 100.0 µM 93% | [9]; at 100.0 µM 95% | [10]; at 50.0 µM 90.6% | [10]; at 100.0 µM 97% | [11]; at 50.0 µM 82.8% | [11]; at 100.0 µM 97% | [12]; at 100.0 µM 96% | [13]; at 50.0 µM 80% | [14]; at 100.0 µM 95% | [15]; at 50.0 µM 74.2% | [16]; at 50.0 µM 76.8% | [16]; at 100.0 µM 94% | [1]; at 100.0 µM 94% | [2]; at 100.0 µM 95% | [3]; at 100.0 µM 98% | [4]; at 50.0 µM 92.9% | [5]; at 100.0 µM 96%

COc1cc(O)c(O)c(C(C)(C)C)c1
inactive: [6]; at 1.2 µM -1% | [6]; at 3.7 µM 3% | [6]; at 11.0 µM 5% | [6]; at 33.0 µM 10% | [6]; at 100.0 µM 19% | [7]; at 1.2 µM -1% | [7]; at 3.7 µM -1% | [7]; at 11.0 µM 4% | [7]; at 33.0 µM 3% | [7]; at 100.0 µM 4% | [8]; at 1.2 µM 12% | [8]; at 3.7 µM 16% | [8]; at 11.0 µM 41% | [8]; at 33.0 µM 53% | [8]; at 100.0 µM 50% | [9]; at 1.2 µM -2% | [9]; at 3.7 µM -2% | [9]; at 11.0 µM 4% | [9]; at 33.0 µM 24% | [9]; at 100.0 µM 12% | [10]; at 1.2 µM 0% | [10]; at 3.7 µM -2% | [10]; [17] 10% | [10]; at 11.0 µM 3% | [10]; at 33.0 µM 6% | [10]; [18] 38% | [10]; at 50.0 µM 63.7% | [10]; at 100.0 µM 12% | [11]; at 1.2 µM -3% | [11]; at 3.7 µM -1% | [11]; [17] 4% | [11]; at 11.0 µM 0% | [11]; at 33.0 µM 5% | [11]; [18] 16% | [11]; at 50.0 µM 59.5% | [11]; at 100.0 µM 18% | [12]; at 1.2 µM -1% | [12]; at 3.7 µM -3% | [12]; at 11.0 µM 5% | [12]; at 33.0 µM 10% | [12]; at 100.0 µM 19% | [13]; [17] 2% | [13]; [18] 50% | [13]; at 50.0 µM 63.8% | [14]; at 1.2 µM -1% | [14]; at 3.7 µM -3% | [14]; at 11.0 µM 3% | [14]; at 33.0 µM -3% | [14]; at 100.0 µM -6% | [15]; [17] -14% | [15]; [18] 18% | [15]; at 50.0 µM 4.65% | [16]; at 1.2 µM -6% | [16]; at 3.7 µM -5% | [16]; [17] 0% | [16]; at 11.0 µM 2% | [16]; at 33.0 µM 7% | [16]; at 50.0 µM 61.1% | [16]; at 100.0 µM 17% | [1]; at 1.2 µM -1% | [1]; at 3.7 µM 0% | [1]; at 11.0 µM 8% | [1]; at 33.0 µM 12% | [1]; at 100.0 µM 17% | [2]; at 1.2 µM 3% | [2]; at 3.7 µM 3% | [2]; at 11.0 µM 9% | [2]; at 33.0 µM 15% | [2]; at 100.0 µM 26% | [3]; at 1.2 µM 1% | [3]; at 3.7 µM 7% | [3]; at 11.0 µM 16% | [3]; at 33.0 µM 8% | [3]; at 100.0 µM 43% | [4]; [17] 20% | [4]; at 50.0 µM 22.9% | [5]; at 1.2 µM 0% | [5]; at 3.7 µM 1% | [5]; at 11.0 µM -17% | [5]; at 33.0 µM 8% | [5]; at 100.0 µM 16%
active: [16]; [18] 82% | [4]; [18] 82%
